Among the data in PubChem BioAssay are z-score and composite z-score values, retold here.

Test [1] in a line: E. coli DRC41 culture turbidity changes, primary screen, E. coli filamentation inducer project, strain DRC41, OD650, 48 h (AID 1152).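 Also: E. coli MC1000 strain DRC41 lacking acrAB efflux pump and sulA.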 As to conditions: E. coli DRC41 (acrAB sulA), higher = more signal, called active from +8 up or from −8 down.
A short description of test [2]: small-molecule binders of probe aLefty1, primary screen, biochemical, small-molecule microarray, 635/667 nm fluorescence (AID 1153).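 Also: score merges spot fluorescence with signal-to-noise ratio from the scanned slide images.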 The note with it: higher = more signal.
Test [3] can be described thus: PSAC antagonists in infected red cells, primary screen, cell-based, P. falciparum Indochina, OD700, 1 h (AID 1154). The note with it: P. falciparum Indochina infected RBC osmotic lysis, higher = more signal, called active from +8 up or from −8 down.
A short description of test [4]: PSAC antagonists in infected red cells, primary screen, cell-based, P. falciparum Indochina, OD700, 2 h (AID 1155).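 Also: lysis reports solute entry through the parasite surface anion channel PSAC; channel blockers reduce lysis of infected cells.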 The note with it: P. falciparum Indochina infected erythrocytes, osmotic lysis OD700; higher = more signal, called active from +8 up or from −8 down.
Test [5] in a line: osmotic lysis modulators in infected erythrocytes, primary screen, PSAC antagonist project, cell-based, P. falciparum Indochina, OD700, 3 h (AID 1156). The note with it: higher = more signal, called active from +8 up or from −8 down.
The nature of test [6]: PSAC antagonists in infected red cells, primary screen, cell-based, P. falciparum Indochina, OD700, 18 h (AID 1157). The note with it: P. falciparum Indochina infected erythrocytes, osmotic lysis OD700, 18 h; higher = more signal, called active from +8 up or from −8 down.
A short description of test [7]: modulators of S6 phosphorylation in cells, primary screen, cell-based, A549, cytoblot, luminescence, serum-stimulated (AID 1158).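 Also: serum-stimulated A549 lung adenocarcinoma cells; signal is phosphorylated S6 detected by cytoblot immunostaining with HRP secondary.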 As to conditions: A549 phospho-S6 cytoblot, 5 h, higher = more signal.
Test [8] deals with NADPH oxidase 2 (Homo sapiens) (UniProt P04839). In words: NOX2-dependent H2O2 signal modulators, primary screen, NOX inhibitor project, cell-based, HEK293-NOX2, PMA-stimulated, Amplex Red fluorescence (AID 1159). Also: test concentration not given here. As to conditions: 45 min, higher = more signal, called active from +8 up or from −8 down.
Test [9] concerns the target NADPH oxidase 4 (Homo sapiens) (UniProt Q9NPH5). In words: NOX4-dependent H2O2 signal modulators, primary screen, NOX inhibitor project, cell-based, HEK293-NOX4, tetracycline-induced, Amplex Red fluorescence (AID 1160). The note with it: 45 min, higher = more signal, called active from +8 up or from −8 down.
Test [10] addresses NADPH oxidase 5 (Homo sapiens) (UniProt Q96PH1). As to the kind of experiment: NOX5-dependent H2O2 signal modulators, primary screen, NOX inhibitor project, cell-based, HEK293-NOX5, Amplex Red fluorescence (AID 1161). The note with it: HEK293-NOX5, ionomycin, 45 min, higher = more signal.

Molecules are shown by their SMILES. The source made the active and inactive calls.

NADPH oxidase 4 (Homo sapiens), sequence (Q9NPH5 whole entry, looked up): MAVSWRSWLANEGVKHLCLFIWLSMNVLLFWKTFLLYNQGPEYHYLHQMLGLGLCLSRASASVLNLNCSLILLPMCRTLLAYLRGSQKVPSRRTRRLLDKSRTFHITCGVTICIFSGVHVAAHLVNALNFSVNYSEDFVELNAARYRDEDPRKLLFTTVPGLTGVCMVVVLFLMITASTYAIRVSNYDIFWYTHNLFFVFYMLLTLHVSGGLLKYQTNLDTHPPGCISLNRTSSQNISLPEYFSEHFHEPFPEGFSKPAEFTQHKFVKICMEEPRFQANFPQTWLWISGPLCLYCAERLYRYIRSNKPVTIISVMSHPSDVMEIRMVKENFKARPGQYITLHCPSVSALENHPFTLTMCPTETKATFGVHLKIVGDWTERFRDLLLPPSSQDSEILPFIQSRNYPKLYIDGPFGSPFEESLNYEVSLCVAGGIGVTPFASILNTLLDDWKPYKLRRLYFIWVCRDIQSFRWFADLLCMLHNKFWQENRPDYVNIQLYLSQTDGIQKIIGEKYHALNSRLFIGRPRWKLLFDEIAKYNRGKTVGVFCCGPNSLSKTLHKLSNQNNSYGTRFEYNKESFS
NADPH oxidase 2 (Homo sapiens), sequence (P04839 whole entry, looked up): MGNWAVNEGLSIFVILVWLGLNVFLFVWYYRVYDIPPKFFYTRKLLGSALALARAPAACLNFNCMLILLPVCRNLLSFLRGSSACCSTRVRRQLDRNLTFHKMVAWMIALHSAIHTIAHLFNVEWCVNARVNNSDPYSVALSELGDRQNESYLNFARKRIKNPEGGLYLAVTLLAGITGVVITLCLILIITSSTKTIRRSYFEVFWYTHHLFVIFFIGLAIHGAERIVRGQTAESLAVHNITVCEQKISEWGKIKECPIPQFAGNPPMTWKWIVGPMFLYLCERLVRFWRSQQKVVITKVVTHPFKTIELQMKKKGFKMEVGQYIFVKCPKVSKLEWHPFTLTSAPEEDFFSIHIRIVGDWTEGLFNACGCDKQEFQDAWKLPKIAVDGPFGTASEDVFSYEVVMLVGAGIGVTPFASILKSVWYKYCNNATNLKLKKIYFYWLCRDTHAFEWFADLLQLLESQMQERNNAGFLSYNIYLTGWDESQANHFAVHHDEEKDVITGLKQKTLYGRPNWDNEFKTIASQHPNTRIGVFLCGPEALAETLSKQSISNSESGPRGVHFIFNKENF
NADPH oxidase 5 (Homo sapiens), sequence (Q96PH1 whole entry, looked up): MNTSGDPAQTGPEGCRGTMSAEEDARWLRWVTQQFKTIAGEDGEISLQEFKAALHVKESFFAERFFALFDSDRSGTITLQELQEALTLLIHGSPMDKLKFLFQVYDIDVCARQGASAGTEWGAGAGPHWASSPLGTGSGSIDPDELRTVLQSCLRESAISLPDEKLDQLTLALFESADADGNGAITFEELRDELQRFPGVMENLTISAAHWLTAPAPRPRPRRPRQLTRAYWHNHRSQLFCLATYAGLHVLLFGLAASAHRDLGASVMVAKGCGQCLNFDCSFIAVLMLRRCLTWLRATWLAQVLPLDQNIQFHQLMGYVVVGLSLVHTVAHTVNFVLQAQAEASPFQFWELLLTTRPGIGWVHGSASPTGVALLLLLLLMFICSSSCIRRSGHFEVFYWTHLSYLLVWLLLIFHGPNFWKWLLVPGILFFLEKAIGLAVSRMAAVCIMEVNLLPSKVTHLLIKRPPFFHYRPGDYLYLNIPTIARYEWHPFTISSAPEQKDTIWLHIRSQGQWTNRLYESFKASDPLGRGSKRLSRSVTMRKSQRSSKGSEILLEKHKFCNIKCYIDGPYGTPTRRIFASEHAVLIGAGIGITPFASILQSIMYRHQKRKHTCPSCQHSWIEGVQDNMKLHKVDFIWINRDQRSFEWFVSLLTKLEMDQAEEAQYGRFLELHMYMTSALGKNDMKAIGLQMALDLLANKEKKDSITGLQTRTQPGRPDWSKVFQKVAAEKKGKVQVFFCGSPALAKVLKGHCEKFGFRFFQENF

Turning to `O=C1O[C@@H](c2ccccc2)[C@@H](c2ccccc2)N2[C@@H](c3ccc(O)cc3)[C@]3(C(=O)Nc4ccc(C#CC5=CCCCC5)cc43)[C@@H](C(=O)N3CCN(c4ncccn4)CC3)[C@H]12`, the z-score in test [1] was 1.29 (inactive); in test [3], 0.445 (inactive); in test [4], 0.35 (inactive); in test [5] it was -4.76 (inactive); in [6], 0.614 (inactive); in test [7], 0.401. Moreover, the z-score in test [8] is 0.532 (inactive); in [9] it was 0.278 (inactive); in test [10] it was 0.904. In addition, the composite z-score in test [2] is 0.257.
For the compound `C=C(CCCC)C(=O)CC[C@@H](OC(=O)c1cccnc1)c1ccccc1OCCO`, the z-score was 0.225 (inactive) in test [1]; 22.3 (active) in [3]; 5.38 (inactive) in [4]; 0.88 (inactive) in [5]; 0.871 (inactive) in test [6]; 0.315 in test [7]. Besides, the results for the z-score in [8], in test [9] and in test [10] were -1.73 (inactive), -0.158 (inactive) and -1.44, respectively. Also, in test [2], the composite z-score is -0.101.
Take `C=CC[C@@]1(C(=O)N2CCCCC2)N=C(c2ccc(OCCCO)cc2)O[C@@H]1c1ccccc1`: the z-score is 0.659 (inactive) in test [1]; 26.1 (active) in test [3]; 11.4 (active) in test [4]; 2.02 (inactive) in test [5]; 1.97 (inactive) in test [6]; -0.499 in [7]. In addition, the z-score is -0.432 (inactive) in test [8], 0.174 (inactive) in test [9] and -1.66 in test [10]. Besides, in [2], the composite z-score is 0.683.
For the compound `C=CC[C@@H](OC(=O)Nc1ccc(OC)cc1)c1ccc(OCCO)cc1`, the z-score in test [1] was -0.14 (inactive); in test [3] it was 19.5 (active); in [4], 3.12 (inactive); in test [5] it was -0.149 (inactive); in test [6], 0.894 (inactive); in test [7], 0.0966. In addition, the z-score in test [8] was -4.11 (inactive); in [9], -1.4 (inactive); in [10], -2.78. In addition, the composite z-score in test [2] was -0.0638.
For the compound `CC(C)(C)OC(=O)CC[C@]1(C(=O)NCCN2CCOCC2)N=C(c2ccc(OCCCO)cc2)O[C@H]1c1ccccc1N=[N+]=[N-]`, the z-score was -0.105 (inactive) in test [1]; 31.3 (active) in [3]; 29.2 (active) in [4]; 2.64 (inactive) in [5]; 6.62 (inactive) in test [6]; -0.136 in test [7]. Besides, the z-score in test [8] was -2.46 (inactive); in test [9] it was 1.62 (inactive); in [10] it was -1.99. Also, the composite z-score in test [2] worked out at 0.591.
For the compound `COc1ccc(C#Cc2ccc3c(c2)[C@]2(C(=O)N3)[C@H](C(=O)N3CCc4cc(OC)c(OC)cc4C3)[C@H]3C(=O)O[C@H](c4ccccc4)[C@H](c4ccccc4)N3[C@@H]2c2ccc(O)cc2)cc1`, the z-score in test [1] is -0.658 (inactive); in test [3], 0.488 (inactive); in [4], 0.216 (inactive); in [5], -0.103 (inactive); in [6], 0.296 (inactive); in test [7], -0.203. In addition, the z-score in test [8] was 1.32 (inactive); in [9] it was 0.574 (inactive); in test [10] it was -0.523. In [2], the composite z-score came to 0.0839.
Consider `C=C(CCCC)C(=O)CC[C@@H](OC(=O)c1ccccc1-c1ccccc1C(=O)O)c1cccc(OCCO)c1`, for which the z-score in test [1] was -0.397 (inactive); in test [3] it was 22.3 (active); in test [4], 4.27 (inactive); in [5], 1.11 (inactive); in test [6], 0.896 (inactive); in test [7], -0.348. In addition, the z-score was 2.86 (inactive) in test [8], -0.351 (inactive) in test [9] and -1.08 in test [10]. For the same compound, the composite z-score in test [2] is -0.168.
For `C=CCN1C(=O)[C@]2(CC=C)N=C(c3ccc(OCCCO)cc3)O[C@@H]2c2ccccc21`, the z-score in test [1] was 0.987 (inactive); in test [3], 33.2 (active); in test [4], 34.2 (active); in [5] it was 2.64 (inactive); in test [6], 10.6 (active); in test [7] it was -0.112. The results for the z-score in [8], in test [9] and in test [10] were -1.13 (inactive), 1.08 (inactive) and 1.09, respectively. In test [2], this compound registered a composite z-score of 0.544.
Consider `CN(C)CCCNC(=O)[C@@]1(c2ccc([N+](=O)[O-])cc2)CC(=O)N(CC23CC4CC(CC(C4)C2)C3)[C@@H]1c1ccc(CO)cc1`, for which the z-score in test [1] was -3.6 (inactive); in [3], 0.924 (inactive); in [4], -0.365 (inactive); in [5], -0.788 (inactive); in [6] it was -0.798 (inactive); in [7] it was -2.28. In addition, the z-score in test [8] is -8.3 (active); in test [9] it was -2.09 (inactive); in test [10], 0.357. In addition, the composite z-score in [2] was determined as 0.885.
As to `COc1ccc([Si](C)(C)[C@@H]2[C@@H](CC(=O)N3CCC[C@H]3CO)O[C@]3(C(=O)N(Cc4ccc(N5C(=O)c6cccc7cccc5c67)cc4)c4ccccc43)[C@H]2C)cc1`, the z-score was 1.13 (inactive) in test [1]; 5.77 (inactive) in [3]; 1.71 (inactive) in test [4]; 1.06 (inactive) in [5]; 0.918 (inactive) in [6]; 0.486 in [7]. Further, the z-score was 3.1 (inactive) in test [8], 1.37 (inactive) in test [9] and 4.38 in test [10]. This compound also gave a composite z-score in test [2] of -0.0984.
For the compound `C=C(CCCC)/C(=C/C[C@@H](OC(C)=O)c1ccc(CO)o1)c1cc(C(=O)OC)ccc1OC`, the z-score in [1] was -0.132 (inactive); in [3], 9.64 (active); in test [4], 0.938 (inactive); in [5] it was 1.3 (inactive); in [6] it was 0.553 (inactive); in [7] it was 0.476. For the same compound, the z-score in [8] is 0.615 (inactive); in test [9], -0.832 (inactive); in [10] it was -1.18. The compound further showed a composite z-score in [2] of -0.0011.
Consider `COCCOC(=O)N1C(=O)[C@@]2(c3cc(C#Cc4ccc(OC)cc4)ccc31)[C@H](C(=O)N1CCN(c3ncccn3)CC1)[C@H]1C(=O)O[C@H](c3ccccc3)[C@H](c3ccccc3)N1[C@@H]2c1ccccc1OCCO`, for which the z-score was 0.0325 (inactive) in test [1]; 2.79 (inactive) in test [3]; 2.29 (inactive) in test [4]; 0.641 (inactive) in [5]; 1.07 (inactive) in test [6]; -0.43 in test [7]. For the same compound, the z-score is 0.405 (inactive) in test [8], 0.152 (inactive) in test [9] and 1.06 in test [10]. The composite z-score in [2] is 0.406.
Take `COCC(=C=CC[C@H](O)c1ccc(OCCO)cc1)C[C@H](O)COCc1ccccc1`: the z-score is 1.19 (inactive) in [1]; 16.5 (active) in [3]; 1.61 (inactive) in [4]; 0.103 (inactive) in [5]; -0.749 (inactive) in test [6]; 0.974 in [7]. Also, the z-score in test [8] was -1.6 (inactive); in test [9] it was -0.65 (inactive); in test [10], -2.52. The same compound gave a composite z-score in test [2] of 0.179.
